One assay has as its system Staphylococcus aureus. Conditions: Concentration 20 uM; ASSAY_TEST Inhibition of Bacterial Growth; detection method Absorption (OD600); MEDIA CAMHB; plate type 384well; NBS; CORNING #3640; time 18 hr.
Another assay concerns Escherichia coli. Conditions: Concentration 20 uM; ASSAY_TEST Inhibition of Bacterial Growth; detection method Absorption (OD600); MEDIA CAMHB; plate type 384well; NBS; CORNING #3640; time 18 hr.

Results on ten compounds are retold here after ChEMBL document CHEMBL4513141, “CO-ADD screening of NIH (USA) - Clinical Collection” (2021).

A word on the Inhibition: it is the change of the read-out against control, counted positive when it falls.

Results with a measured potency or affinity are listed apart.

Consider `C=C1/C(=C\C=C2/CCC[C@]3(C)[C@@H]([C@H](C)CCCC(C)(C)O)CC[C@@H]23)C[C@@H](O)C[C@@H]1O` [CALCITRIOL], for which the figures for the Inhibition in the assay with Staphylococcus aureus and in the assay on Escherichia coli were 3.12% and 7.51%, respectively.
In the case of `COc1ccccc1N1CCN(CC(O)COc2cccc3ccccc23)CC1` (stereo not given) [NAFTOPIDIL], the Inhibition in the assay on Staphylococcus aureus was 4.28%; with Escherichia coli, 7.29%.
In the case of `O=C1C(CC[S+]([O-])c2ccccc2)C(=O)N(c2ccccc2)N1c1ccccc1` (stereo not given) [SULFINPYRAZONE], the Inhibition was found to be 18.52% in the assay with Staphylococcus aureus and 6.57% with Escherichia coli.
Taken in the same sequence, the figures for `COC(=O)CCc1ccc(OCC(O)CNC(C)C)cc1.Cl` (stereo not given) [ESMOLOL HYDROCHLORIDE] were 16.29% and -0.36%.
Taken in the same sequence, the figures for `CCOc1cc(CC(=O)N[C@@H](CC(C)C)c2ccccc2N2CCCCC2)ccc1C(=O)O` [REPAGLINIDE] were 15.76% and -4.96%.
Taken in the same sequence, the figures for `Nc1ncnc2c1ncn2[C@@H]1O[C@H](CO)C[C@@H]1O.O` were 7.37% and 1.02%.
For the compound `CC1CNc2c(cccc2S(=O)(=O)N[C@@H](CCCNC(=N)N)C(=O)N2CC[C@@H](C)C[C@@H]2C(=O)O)C1` (stereo not given in full) [ARGATROBAN], the Inhibition in the assay with Staphylococcus aureus is 5.54%; in the assay with Escherichia coli it was -1.85%.
For `c1ccc2[nH]c(-c3cscn3)nc2c1` [THIABENDAZOLE], in that order: 9.35% and 1.68%.
Taken in the same sequence, the figures for `C[C@]12C[C@H](O)[C@H]3[C@@H](CCC4=CC(=O)CC[C@@]43C)[C@@H]1CC[C@@H]2C(=O)CO` [CORTICOSTERONE] were 12.8% and 2.35%.
Take `NS(=O)(=O)c1cc2c(cc1Cl)N=CNS2(=O)=O` [CHLOROTHIAZIDE]: the values for the Inhibition in the assay with Staphylococcus aureus and with Escherichia coli were 7.87% and -2.82%, respectively.
